This is part of a sample that, as a whole, favours compounds with a hit. Of some 83,000 tested, about 20% had one in any assay.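 96-well plates, one dose, 48 hours. Percent growth reported; active if below 10.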 A number with no mark means an inactive call. Active and inactive are the calls of the source.

Among the test systems are SK-MEL-2 melanoma; EKVX NSCLC; SN12C renal; UO-31 renal; TK-10 renal; ACHN renal; A498 renal; CCRF-CEM leukemia; MOLT-4 leukemia; SR leukemia; RPMI-8226 leukemia; OVCAR-8 ovarian; OVCAR-5 ovarian; OVCAR-4 ovarian; SK-OV-3 ovarian; IGROV1 ovarian; OVCAR-3 ovarian; HS 578T breast; NCI/ADR-RES ovarian; CAKI-1 renal.
Assay in all cases: NCI-60 one-dose screen, 48 h (100 = growth as untreated, 0 = no growth, -100 = all killed)
Holding throughout (details): 10 µM

On to `CN(C)CCCOc1ccc(NC2=C(Cl)C(=O)C(Nc3ccc(OCCCN(C)C)cc3)=C(Cl)C2=O)cc1`, for which the growth in the assay with SK-MEL-2 melanoma was -40.2% (active); in the assay on EKVX NSCLC, -89% (active); in the assay on SN12C renal it was -91.6% (active); with UO-31 renal it was -99% (active); with TK-10 renal it was -98.7% (active); in the assay on ACHN renal, -94.1% (active). The growth in the assay with A498 renal is -49% (active); in the assay with CCRF-CEM leukemia it was -31.2% (active); in the assay on MOLT-4 leukemia it was -23.4% (active); in the assay on SR leukemia, -1.57% (active); with RPMI-8226 leukemia, -44.1% (active); in the assay with OVCAR-8 ovarian it was -68.3% (active). For the same compound, the growth was -60.6% (active) in the assay with OVCAR-5 ovarian; -98.9% (active) in the assay with OVCAR-4 ovarian; 24.4% with SK-OV-3 ovarian; -68.2% (active) in the assay with IGROV1 ovarian; -98.3% (active) in the assay with OVCAR-3 ovarian; -0.291% (active) in the assay with HS 578T breast. Besides, the growth with NCI/ADR-RES ovarian is 8.96% (active).
`O=C(Nc1cc([N+](=O)[O-])c2[nH]c(=O)c3ccccc3c2c1)C(F)(F)F`: the growth is 106% in the assay on SK-MEL-2 melanoma; 67.1% in the assay on EKVX NSCLC; 76.8% in the assay with SN12C renal; 54.5% in the assay on UO-31 renal; 84% in the assay on TK-10 renal; 58.6% with ACHN renal. Further, the growth is 89.1% in the assay with CAKI-1 renal; 55.2% in the assay with MOLT-4 leukemia; 77.2% in the assay with OVCAR-8 ovarian; 104% with OVCAR-5 ovarian; 92.6% in the assay on OVCAR-4 ovarian; 81.2% with SK-OV-3 ovarian. For the same compound, the growth in the assay with IGROV1 ovarian is 93.6%; in the assay on OVCAR-3 ovarian it was 106%; in the assay with HS 578T breast, 105%; in the assay with NCI/ADR-RES ovarian, 76.9%.
For `COc1ccc(-c2cc(-c3cc(OC)ccc3OC)nc(N)c2C#N)cc1`, the growth was 77.1% with SK-MEL-2 melanoma; 70.5% with EKVX NSCLC; 59% in the assay on SN12C renal; 69.4% in the assay with UO-31 renal; 103% with TK-10 renal; 66.1% in the assay on ACHN renal. In addition, the growth in the assay with CAKI-1 renal is 90.3%; in the assay with MOLT-4 leukemia, 85%; in the assay with SR leukemia, 43.9%; with OVCAR-8 ovarian it was 39.5%; with OVCAR-4 ovarian, 48.4%; with SK-OV-3 ovarian, 62.9%. In addition, the growth in the assay on IGROV1 ovarian was 58.7%; with OVCAR-3 ovarian, 53.7%; in the assay with HS 578T breast it was 53.7%; in the assay with NCI/ADR-RES ovarian it was 52.4%.
Regarding `IC(I)I`, the growth was 108% in the assay on SK-MEL-2 melanoma; 102% in the assay on EKVX NSCLC; 95.1% in the assay with SN12C renal; 97.2% in the assay on UO-31 renal; 107% in the assay on TK-10 renal; 110% in the assay on ACHN renal. The growth was 103% with CAKI-1 renal; 102% with MOLT-4 leukemia; 122% in the assay with SR leukemia; 107% in the assay on OVCAR-8 ovarian; 94.1% in the assay with OVCAR-5 ovarian; 108% in the assay on OVCAR-4 ovarian. For the same compound, the growth in the assay on IGROV1 ovarian was 103%; in the assay on OVCAR-3 ovarian it was 106%; in the assay with HS 578T breast, -4.06% (active); in the assay with NCI/ADR-RES ovarian, 105%.
Regarding `CN1CCc2c(sc3nc4n(-c5ccc(Cl)cc5)c(=O)[nH]n4c(=O)c23)C1`, the growth was 96.5% in the assay with SK-MEL-2 melanoma; 101% in the assay on EKVX NSCLC; 107% with SN12C renal; 89.7% in the assay with UO-31 renal; 88.3% in the assay with TK-10 renal; 106% in the assay on ACHN renal. The growth in the assay with CAKI-1 renal was 93.1%; in the assay on MOLT-4 leukemia, 99.1%; in the assay on SR leukemia, 97.6%; in the assay on OVCAR-8 ovarian, 93%; in the assay with OVCAR-5 ovarian it was 115%; in the assay with SK-OV-3 ovarian, 96.8%. The growth was 91.4% with IGROV1 ovarian, 106% with OVCAR-3 ovarian, 121% in the assay on HS 578T breast and 99% in the assay on NCI/ADR-RES ovarian.
For the compound `Cn1c2ccccc2c2c3[nH][nH]c(=O)c3c3c4ccccc4[nH]c3c21`, the growth with SK-MEL-2 melanoma was 10.9%; in the assay with EKVX NSCLC, 49%; in the assay with SN12C renal, 16.1%; in the assay on UO-31 renal it was -26.9% (active); with TK-10 renal it was 93%; in the assay on ACHN renal it was -8.79% (active). For the same compound, the growth in the assay with CAKI-1 renal was 60.2%; in the assay with MOLT-4 leukemia, 5.9% (active); in the assay with SR leukemia it was -12.1% (active); with OVCAR-8 ovarian, 33.1%; with OVCAR-5 ovarian, 62.6%; in the assay with OVCAR-4 ovarian, 51.3%. Also, the growth in the assay on SK-OV-3 ovarian was 13.2%; in the assay with IGROV1 ovarian, 11%; in the assay on OVCAR-3 ovarian, 2.46% (active); with HS 578T breast it was 41%; in the assay on NCI/ADR-RES ovarian, 68.5%.
On to `Nc1nc(-c2cccnc2)nc2c1sc(=S)n2-c1ccccc1`, for which the growth in the assay on SK-MEL-2 melanoma is 101%; in the assay with EKVX NSCLC, 101%; in the assay on SN12C renal it was 98.6%; with UO-31 renal, 97.2%; in the assay on TK-10 renal, 93.5%; in the assay on ACHN renal it was 107%. Further, the growth in the assay on CAKI-1 renal is 98.7%; in the assay with MOLT-4 leukemia, 96.9%; in the assay on SR leukemia, 113%; with OVCAR-8 ovarian, 101%; in the assay with OVCAR-5 ovarian, 125%; in the assay with OVCAR-4 ovarian it was 128%. In addition, the growth in the assay on SK-OV-3 ovarian is 103%; in the assay with IGROV1 ovarian it was 98.1%; in the assay on OVCAR-3 ovarian, 114%; with HS 578T breast, 91.4%; with NCI/ADR-RES ovarian, 93.1%.
Turning to `C=CCSC(CC)(CC)C(=O)NC`, the growth in the assay with SK-MEL-2 melanoma was 109%; in the assay on EKVX NSCLC it was 104%; in the assay on SN12C renal, 101%; in the assay on UO-31 renal, 94.4%; with TK-10 renal, 102%; in the assay on ACHN renal, 107%. Further, the growth is 104% in the assay on A498 renal; 101% in the assay on CCRF-CEM leukemia; 93% in the assay with MOLT-4 leukemia; 99.3% in the assay with SR leukemia; 101% in the assay on RPMI-8226 leukemia; 105% in the assay on OVCAR-8 ovarian. The growth is 104% in the assay on OVCAR-5 ovarian; 109% in the assay with OVCAR-4 ovarian; 105% in the assay with SK-OV-3 ovarian; 113% with IGROV1 ovarian; 112% with OVCAR-3 ovarian; 106% in the assay on HS 578T breast.
Regarding `COc1ccc(-c2nn(-c3cccc(Cl)c3)cc2-c2c(C#N)c(=O)n3[nH]c(-c4ccc(C)cc4)nc3c2C#N)cc1`, the growth in the assay on SK-MEL-2 melanoma is 46%; with EKVX NSCLC it was 37.9%; in the assay on SN12C renal it was 60.9%; in the assay on UO-31 renal, 34.7%; in the assay on TK-10 renal it was 58%; in the assay on ACHN renal, 43.2%. Further, the growth in the assay with CAKI-1 renal was 15.2%; in the assay on MOLT-4 leukemia it was -23.8% (active); in the assay on SR leukemia, 1.64% (active); in the assay on OVCAR-8 ovarian, 14.3%; with OVCAR-5 ovarian it was 87%; in the assay on OVCAR-4 ovarian it was 57.1%. Also, the growth was 55.7% with SK-OV-3 ovarian; 38.5% in the assay with IGROV1 ovarian; 97% in the assay on OVCAR-3 ovarian; 43.4% with HS 578T breast; 51.2% with NCI/ADR-RES ovarian.
